Several values for one entry are separate records, joined by “and”; a condition that tells them apart may be missing. Equal entries are not always repeated. Records with an inconclusive call do not appear. Activity calls are given as the source filed them. Unless noted, the call rests on the fitted dose curve; in most records, active means well fitted curve in the direction sought with a large enough effect; inconclusive means small, poorly fitted or top-dose-only effect, or another doubt; inactive means no such curve, though single readings can be large; an effect the other way counts as inactive or inconclusive.
Columns and labels:
[1] = qHTS assay for small molecule activators of the p53 signaling pathway (AID 651743; active means well fitted activation curve with a large enough effect in the signal ratio, not every such curve was filed as active; the % refers to the signal ratio; further: % of control where 0% means no effect); conditions: HCT-116 p53RE-bla, beta-lactamase FRET ratio, 16 h; activation: stronger effect = higher value
Outline: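 p53RE-bla HCT-116 cells carrying a beta-lactamase reporter under p53 response elements were exposed to compounds for 16 hours at 37 C. Reporter activity read as fluorescence after 2 hours at room temperature with LiveBLAzer B/G FRET substrate.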

[2] = qHTS assay for small molecule activators of the nuclear factor-kappa B (NF-kB) signaling pathway (AID 651749; active means well fitted activation curve with a large enough effect in the signal ratio; the % refers to the signal ratio; further: % of control where 0% means no effect); conditions: NF-kB-bla ME-180 cells, beta-lactamase FRET ratio, 16 h; stronger effect = higher value
Outline: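 NF-kB-bla ME-180 cells carrying a beta-lactamase reporter under an NF-kB response element, 2,000 cells/well, exposed to compound for 16 hr at 37C; FRET-based beta-lactamase fluorescence read-out of pathway activation.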

[3] = qHTS assay for small molecule disruptors of the mitochondrial membrane potential - 1 hr assay (AID 651754; calls by dose curve; further: on the % scale 0 is the no-effect control and ±100 the full control effect; nearly all actives have a fitted effect of over 35% in size)
Outline: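 HepG2 cells, attached overnight, were exposed to compound for 1 hr at 37C, then stained 30 min with a potentiometric dye. Ratio of red aggregate (590nm) to green monomer (535nm) fluorescence reports membrane potential; collapse shifts signal toward green.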

[4] = qHTS assay for small molecule disruptors of the mitochondrial membrane potential - 5 hr assay (AID 651755; calls by dose curve; further: on the % scale 0 is the no-effect control and ±100 the full control effect; nearly all actives have a fitted effect of over 40% in size)
Outline: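 HepG2 cells (2,000/well), attached overnight, exposed to compound 5 hr at 37C, then Mito-MPS dye 30 min. Fluorescence read for monomers (490/535 nm) and aggregates (540/590 nm).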

[5] = qHTS assay for environmental chemicals that activate the Aryl hydrocarbon Receptor (AhR) signaling pathway (AID 651777); conditions: 1A2-DRE human hepatoma cells, luciferase, 24 h; stronger effect = higher value; further: % of control where 0% means no effect; nearly all actives have a fitted effect of over 15% in size
Outline: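 Concentration–response screening used 1,200 1A2-DRE cells per well, 24 hr compound exposure (37 C, 5% CO2), and One-Glo luminescence as the AhR-driven CYP1A2 reporter signal.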

[6] = molecular target: Peroxisome proliferator-activated receptor alpha (Homo sapiens) (UniProt Q07869); assay: qHTS assay for small molecule agonists of the peroxisome proliferator-activated receptor alpha (PPARalpha) signaling pathway (AID 651778); conditions: PathHunter PPARalpha complementation, chemiluminescence, 6 h; stronger effect = higher value; further: % of control where 0% means no effect
Peroxisome proliferator-activated receptor alpha (Homo sapiens), sequence (Q07869 whole entry, looked up, the tested form may be a part): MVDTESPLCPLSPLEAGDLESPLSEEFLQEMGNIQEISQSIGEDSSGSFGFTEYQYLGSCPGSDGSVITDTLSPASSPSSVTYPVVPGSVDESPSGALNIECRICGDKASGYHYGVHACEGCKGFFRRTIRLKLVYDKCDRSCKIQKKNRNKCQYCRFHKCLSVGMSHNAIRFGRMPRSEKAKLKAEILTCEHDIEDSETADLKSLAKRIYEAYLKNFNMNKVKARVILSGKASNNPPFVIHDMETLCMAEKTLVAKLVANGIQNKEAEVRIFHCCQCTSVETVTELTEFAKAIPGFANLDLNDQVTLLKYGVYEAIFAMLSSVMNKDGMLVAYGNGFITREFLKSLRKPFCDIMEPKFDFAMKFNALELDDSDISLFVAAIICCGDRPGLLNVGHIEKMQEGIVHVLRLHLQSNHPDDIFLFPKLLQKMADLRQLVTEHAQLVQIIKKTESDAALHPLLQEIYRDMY
Outline: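 Enzyme-fragment complementation assay in which ligand-bound PPARalpha translocates and forms an active enzyme that generates chemiluminescence. Cells were plated overnight, exposed to compound for 6 hr at 37 C, and then given detection reagent for 60 min at room temperature.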

[7] = Cell Proliferation Assay against the HBL1 Cell Line (AID 651646); conditions: HBL1 DLBCL cells; at 46.1 µM (top of the series);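 further: cells exposed to compound for 48 h before reading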
Outline: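 HBL1 ABC DLBCL cells, 500/well in RPMI with 5% FBS, treated for 48 h at 37C. Viability read by CellTiter-Glo luminescence, normalized to DMSO as 100% and 9.2 uM bortezomib as 0%.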

[8] = Cell Proliferation Assay against the TMD8 Cell Line (Caspase readout at 16 hrs) (AID 651712)
Outline: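 TMD8 cells in RPMI with 5% FBS were treated with compound for 16 h at 37 C, then caspase 3/7 activation was read by Caspase-Glo luminescence. Percent activity was scaled to DMSO (0%) and 9.2 uM bortezomib final (100%).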

[9] = Cell Proliferation Assay against the TMD8 Cell Line (Caspase readout at 8 hrs) (AID 651713);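 further: 0% = DMSO and 100% = 9.2 µM bortezomib caspase signal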
Outline: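 TMD8 cells in RPMI plus 5% FBS were treated with compound for 8 h at 37C. Caspase 3/7 activation was read by Caspase-Glo luminescence. Percent activity was scaled from DMSO (0%) to 9.2 uM bortezomib final (100%).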

[10] = qHTS assay to identify small molecules that stimulate interleukin-8 (IL-8) secretion (AID 651758; active means well fitted activation curve with a large enough effect in the signal ratio; the % refers to the signal ratio; further: 0% is about no effect)
Outline: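 THP-1 cells (2000/well) exposed to compound 16 h at 37 C; secreted IL-8 then detected by HTRF with cryptate- and XL665-labelled anti-IL-8 antibody pair after 1-3 h at room temperature.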

Clc1ccc(C(c2ccc(Cl)cc2)C(Cl)(Cl)Cl)cc1
inactive: activation [1] 2.65% | activation [2] 2.81% | Potency [3] | Potency [4] | activation [5] 0.0892% and -0.298% | max response [6] 4.34% and 1.18%

Nc1ccc([As](=O)(O)O)cc1
inactive: activation [1] -0.538% | activation [2] -0.596% | max response [6] -1.85%

Nc1nc(N)nc(NC2CC2)n1
inactive: activation [1] -0.84% | activation [2] -2.39% | activation [5] 0.42% | max response [6] -0.264%

O=P1(N(CCCl)CCCl)NCCCO1 (stereo not drawn)
inactive: outcome [8] | outcome [9] | activation [1] -1.12% and -2.77% | activation [2] -0.934% and -1.34% | activation [5] 0.318% and -1.16% | max response [6] 7.32% and -1.68%
108%: viability, percent of control [7]

Nc1ccccc1C(=O)O
inactive: activation [1] -0.0398% | activation [2] 1.57% | activation [5] 3.23% | max response [6] 0.553%

CCC(C)(C)c1ccc(O)cc1
inactive: activation [1] 0.115% and -4.79% | activation [2] -2.14% and 1.1% | activation [5] 0.262% and -0.822% | max response [6] 5.88% and -1.73%

COP(=S)(OC)Oc1ccc(SC)c(C)c1
inactive: activation [1] -1.52% and -0.273% | activation [2] -0.287% and 1.27% | Potency [4] | outcome [10] | max response [6] 6.43% and 7.61%

— PubChem BioAssay (NCATS)
